NPC1 prom act – activators of NPC1 promoter | Huh7 NPC1 promoter luciferase reporter, 24 h | 320,000 tested, 2.4% active | Potency, µM (doses to about 9.22 µM), for inactives: at the top dose activation, actives largely listed as activators; note: % of control where 0% means no effect; nearly all actives have a fitted effect of over 60% in size
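Readout is luciferase luminescence, reflecting NPC1 promoter activation in stably transfected Huh7 cells after 24 h compound exposure at 37 °C in reduced-serum medium with 10% FBS.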
SMN2 splice up – SMN2 splice variant enhancement | HEK293 SMN2-luciferase splicing reporter, luminescence, 30-36 h | Potency, µM (doses to about 46.1 µM), for inactives: at the top dose activity change, positive = activation, most hits filed as activators | 210,000 tested, 2.8% active | AID 1458; note: % of control where 0% means no effect; nearly all actives have a fitted effect of over 55% in size
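qHTS luciferase splicing reporter: luminescence rises when SMN2 exon 7 is included in transfected HEK293 cells. Compound exposure lasted 30-36 h at 37C, with 4.5 mM final sodium butyrate as control, followed by a ONE-Glo read.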
FLuc modulator – inhibits or activates purified firefly luciferase, miR-21 counter-screen; purified FLuc, Km substrates, luminescence inhibition; Potency, µM (doses to about 57.5 µM), inactives show top-dose activity change, negative = inhibition, most hits filed as inhibitors; 360,000 tested, 6.9% active; P08659;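 note: plate controls were vehicle for no effect and reference inhibitor for full effect; nearly all actives have a fitted effect of over 55% in size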
Target sequence (P08659 whole entry, looked up): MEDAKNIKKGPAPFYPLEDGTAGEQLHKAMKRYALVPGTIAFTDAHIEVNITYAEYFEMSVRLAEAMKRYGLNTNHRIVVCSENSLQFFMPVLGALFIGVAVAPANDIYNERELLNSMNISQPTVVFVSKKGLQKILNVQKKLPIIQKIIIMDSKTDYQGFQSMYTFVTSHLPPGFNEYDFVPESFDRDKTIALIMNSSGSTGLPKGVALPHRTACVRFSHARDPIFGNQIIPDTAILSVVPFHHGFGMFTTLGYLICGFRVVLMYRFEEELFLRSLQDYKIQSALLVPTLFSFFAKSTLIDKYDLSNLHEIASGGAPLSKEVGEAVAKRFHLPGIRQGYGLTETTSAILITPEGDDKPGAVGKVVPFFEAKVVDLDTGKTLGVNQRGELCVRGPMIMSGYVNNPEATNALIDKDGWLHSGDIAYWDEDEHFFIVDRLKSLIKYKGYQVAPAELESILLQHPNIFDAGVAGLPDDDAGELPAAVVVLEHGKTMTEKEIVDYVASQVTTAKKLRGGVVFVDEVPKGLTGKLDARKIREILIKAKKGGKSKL
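Purified P. pyralis luciferase (10nM final) with 10uM D-luciferin and 10uM ATP (Km levels) in 50mM Tris acetate pH 7.5, 10mM Mg acetate, 0.01% Tween-20, 0.05% BSA; qHTS 6-point titration, ~60 µM downward; luminescence read.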
ELG1 genotox – inducers of genotoxicity in HEK293T ELG1-luciferase cells | Potency, µM (series often up to 46 µM), inactives show top-dose activity change, positive = activation, most hits filed as activators | 330,000 tested, 1.3% active | HEK293T ELG1-luciferase reporter, luminescence, 16 h; note: % of control where 0% means no effect; nearly all actives have a fitted effect of over 60% in size
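16 hr compound incubation (37 °C, 5% CO2) of HEK293T cells carrying luciferase-tagged ELG1; luciferase then measured by ONE-Glo luminescence after 30 min at RT.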
Rab9 promoter act – activates the Rab9 promoter; 320,000 tested, 2.8% active; Potency, µM (highest dose often 9.22 µM), for inactives: top-dose activation, negative = inhibition, actives largely listed as activators; Huh7 Rab9 promoter-luciferase reporter, luminescence, 24 h; AID 485297; note: % of control where 0% means no effect; nearly all actives have a fitted effect of over 60% in size
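Luminescence from Amplite-detected luciferase (10 minutes, ambient) reports Rab9 promoter activation. Before that, stable Rab9-luciferase Huh7 cells (1500/well, reduced-serum OP-MEM I plus 10% FBS) were exposed to compound for 24 hours at 37C.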
ELG1 repair inh – blocks ELG1-dependent DNA repair in HEK293T cells; HEK293T ELG1-luciferase reporter, luminescence, 16 h; DNA damage induced by 5-fluorouridine; Potency, µM (titrated, usually from 46.1 µM), without a hit: top-dose activity change, negative = inhibition, actives largely listed as inhibitors; 330,000 tested, 2.3% active; AID 504467; note: % is set by controls: 0 for no effect and ±100 for the full control effect; nearly all actives have a fitted effect of over 55% in size
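Cells (2,000 per well) received 5-fluorouridine plus test compound or DMSO and were incubated 16 hr at 37 °C, 5% CO2. Luciferase activity was read by luminescence 30 min after ONE-Glo addition; signal suppression marked inhibition of damage-induced ELG1 function.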
An asterisk follows results filed as active; u = inconclusive; x = no result shown; [ ] = another dose, or the depositor's remark. Most compounds without a hit are left out; they make up all but 9.2% or so of the library. Calls come from the whole dose curve; as a rule, active = well fitted curve in the direction sought with a large enough effect; inconclusive = small, poorly fitted or top-dose-only effect, or another doubt; inactive = no such curve, though single readings can be large; an effect the other way counts as inactive or inconclusive. Potency is the fitted concentration of half-maximal effect.

SMILES | NPC1 prom act | SMN2 splice up | FLuc modulator | ELG1 genotox | Rab9 promoter act | ELG1 repair inh
Cc1ccc(O)c(Nc2nc3ccccc3c3nncn23)c1 | x | -10.7% | -0.6% | x | x | x
Cn1c(=N)n(CC(=O)c2ccc(F)cc2)c2ccccc21 | u | x | 1.35µM* | u | 0.891µM* | u
O=C(NCCc1ccccc1)c1ccc(-c2ccc(F)cc2)o1 | -6.0% | 4.9% | 21.3µM* | -0.1% | 0.7% | 11.7%
Fc1cccc(-c2cc3nc(-c4ccccc4)cc(N4CCC5(CC4)OCCO5)n3n2)c1 | -5.3% | -21.7% | 3.5% | -7.9% | -11.0% | 23.1µM*
CSc1cccc(NC(=S)N2CCC(N(C)C3CCCCC3)CC2)c1 | -8.0% | -34.0% | -1.1% | 0.3% | -3.2% | 14.1%
COCc1[nH]c(=S)[nH]c(=O)c1C | -4.6% | x | 4.4% | 0.2% | -5.0% | 1.0%
CCOC(=O)c1nn(-c2ccc(C)cc2)cc1C(=O)c1ccccc1 | 3.98µM* | 11.2µM* | 1.9µM* | 2.59µM* | 2.82µM* | u
CC1CCc2c(sc(NC(=O)C3=COCCO3)c2C(N)=O)C1 (stereo not drawn) | 2.51µM* | x | 0.757µM* | u | 1.58µM* | u
CN1CCN(c2ncnc3c2cnn3-c2cccc(Cl)c2)CC1 | x | x | 13.5µM* | x | x | x
CC(C)c1ccc(/C=C2\SC(=S)N(CCC(=O)N3CCCCC3CCO)C2=O)cc1 (stereo not drawn) | -24.0% | x | 3.38µM* | -14.2% | -31.4% | u
CCC(=O)Nc1ccc(C2C(=O)c3ccccc3C2=O)cc1 | 0.794µM* | x | 1.35µM* | u | u | u
COCCn1c(=S)[nH]c2cc(C(=O)N3CCN(Cc4ccc5c(c4)OCO5)CC3)ccc2c1=O | -22.7% | -42.7% | -4.0% | 1.3% | -24.2% | 5.17µM*
COc1ccc(/C=N/Nc2nn3cnnc3c3ccccc23)cc1 | 4.8% | x | u | -15.0% | 5.4% | u
O=C(Nc1ccccc1N1CCCCC1)c1ccc(F)c(S(=O)(=O)N2CCOCC2)c1 | -4.6% | x | 2.8% | -6.4% | -6.3% | 13µM*
O=C(Nc1ccccc1)Nc1ccc(-n2ccc(C(F)(F)F)n2)cc1 | 2.82µM* | x | 4.26µM* | u | 1.78µM* | u
CCN(CC)S(=O)(=O)c1cccc(N=NC2=C(O)CCCC2=O)c1 | 7.0% | -14.5% | -2.7% | 0.5% | 6.9% | 8.0%
Cc1ccccc1C(=O)N1CCN(c2ccc(NC(=O)c3cccnc3)cc2)CC1 | 0.2% | -29.8% | -2.2% | -11.7% | -4.3% | u
Cc1ccc(/C=N/NC(=O)c2ccc3ccccc3c2)s1 | -19.8% | x | 26.9µM* | u | -10.9% | 11.5%
O=C(CSc1nnc(-c2ccc(Cl)cc2)n1-c1ccc(Cl)cc1)N/N=C/c1ccco1 | -2.1% | -27.6% | 0.9% | -6.8% | -0.5% | 23.1µM*
COc1ccccc1-c1oc2ccccc2c1C#CC(C)(C)O | -3.7% | x | 0.3% | -2.1% | -5.0% | u
C/C(=N\NC(=O)c1c(Cl)cnn1C)c1cccc(NC(=O)c2ccc(C)cc2)c1 | u | x | 2.39µM* | 4.0% | u | u
O=C(NCCc1ccccc1)C(=O)NCC1OCCN1S(=O)(=O)c1ccc(F)cc1 (stereo not drawn) | 4.6% | x | 0.1% | 1.6% | -8.4% | 12.9%
COc1ccc2cc3cc(C(=O)NCc4ccco4)oc3nc2c1 | -0.6% | -16.8% | u | 13.0% | -3.6% | 7.1%
CCCn1c(N)c(C(=O)NS(=O)(=O)c2ccc(C)cc2)c(=O)n(C)c1=O | -12.9% | -45.0% | 2.0% | -15.9% | -6.9% | 10.3µM*
Cc1cc(NC(=O)c2cc(-c3cccc(Cl)c3)on2)no1 | -0.1% | -11.1% | -2.4% | 6.2% | -0.1% | 2.5%
SMILES | NPC1 prom act | SMN2 splice up | FLuc modulator | ELG1 genotox | Rab9 promoter act | ELG1 repair inh
Nc1nc(N)c(N=O)c(OCC2CCCCC2)n1 | -0.5%[46.1 µM] | x | u | 18.3µM* | -14.5%[46.1 µM] | u
Cc1ccc(S(=O)(=O)N2CCN(C(=O)Cc3ccc4c(c3)OCCO4)CC2)cc1C | -1.2% | -8.5% | -0.5% | 1.7% | -0.3% | -1.4%
COc1ccc(C(=O)/C=C/Nc2ccc(S(=O)(=O)Nc3cccc(C(C)=O)c3)cc2)cc1 | -9.2% | -36.3% | -5.5% | -3.9% | -16.5% | 23.1µM*
COc1cccc(CN(C)Cc2nc(Cc3ccccc3Cl)no2)c1 | -2.8% | x | 2.5% | -1.6% | -5.7% | 5.8%
COc1ccc(-c2cc(=NC(CC(C)C)C(=O)O)c3cc(C)ccc3o2)cc1 (stereo not drawn) | u | 11.2µM* | 0.849µM* | u | 3.5% | u
O=C(CCC(=O)Nc1cccc(Cl)c1)N/N=C/c1cc([N+](=O)[O-])ccc1O | -2.4% | 27.8% | u | 1.3% | 1.8% | u
O=c1[nH]c(=O)n(C2CCCO2)cc1Br (stereo not drawn) | 2.0% | 35.5µM* | 3.7% | -5.2% | -4.2% | 12.9%
Cc1cc(N)n2ncc(-c3ccc(Cl)cc3)c2n1 | 2.82µM* | 20.7% | 13.5µM* | u | 3.16µM* | u
CC(=O)c1ccc(NC(=O)Nc2ccc3c(c2)nc(C)n3C)cc1 | u | u | 19µM* | u | 3.16µM* | u
COc1ccc(NC(=O)Nc2c[nH]c(=O)[nH]c2=O)c(OC)c1 | x | x | 5.8% | x | x | x
CCOC(=O)c1nn(-c2c(C)n(C)n(-c3ccccc3)c2=O)cc1O | -0.8% | 2.7% | -0.1% | -3.1% | 2.2% | -6.8%
Cc1cc(Cl)n2ncc(-c3ccccc3)c2n1 | 25.0% | x | 12µM* | u | u | u
CCOc1ccc(NC(=O)[C@@H]2CCC(=O)N2C2OC(=O)c3ccccc32)cc1 (stereo partly drawn) | 0.8% | x | 0.3% | -0.5% | -0.4% | -3.3%
O=c1nc(Nc2ccc(OCc3ccccc3)cc2)sc2ncccc12 | -2.4% | 3.55µM* | -1.7% | -3.2% | 12.8% | u
O=C(/C=C/c1ccccc1)c1ccc2c3c(cccc13)CC2 | 16.2% | x | 12µM* | u | 1.2% | u
CCOC(=O)CCCNC(=O)N1CCc2nc(-c3ccc(OC)cc3C)c3c(c2C1)CO[C@@H](c1ccccc1)C3 | x | -4.3%[9.22 µM] | x | x | x | x
CCOc1cc(C=O)cc(Br)c1OCC(N)=O | -0.2% | 4.0% | -0.4% | -4.1% | -5.4% | 0.6%
Fc1ccc(Nc2ccc3ccccc3n2)c(F)c1 | 0.398µM* | 5.01µM* | 0.757µM* | 0.82µM* | 0.126µM* | u
CCCn1cc(SCC(=O)Nc2nnc(C)s2)c2ccccc21 | -5.8% | 11.9% | 3.7% | 8.0% | -5.6% | -12.6%
COc1ccc2c(c1)c(=O)c(C(=O)c1ccc(C)c(C)c1)cn2CC(=O)Nc1ccc2c(c1)OCCO2 | x | -10.2% | -1.6% | x | x | x
Cc1nn(-c2ccccc2)c(C)c1/C=N/NC(=O)c1cc(-c2cccs2)[nH]n1 | -10.7% | 3.9% | 13.5µM* | -0.8% | -21.4% | u
